Rows were chosen to be rich in hits. Some 3% of all compounds tested hit in one or more screens of this group.
Wnt act: activators of Wnt/beta-catenin signaling; Wnt/beta-catenin reporter cell assay, activator, plate reader; activation, % at 9.35 µM; 300,000 tested, 1.2% active; AID 743398; in the data active = activation above about 30%, passing the limit was not always enough; inconclusive = no clear call, values can overlap the other calls;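 note: 0% = neutral control wells and 100% = positive control wells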
Statin myotox sup: protects C2C12 myotubes from simvastatin toxicity; ATP luminescence, 48 h; scaled: DMSO 0, geranylgeraniol control 100; rescue of ATP level, % at 7.49 µM; 330,000 tested, 0.78% active; AID 602340;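 active = mean ATP rescue above about 67%, or every replicate alone reaching that limit, limit read from the data, passing the limit was not always enough; inconclusive = no clear call, values can overlap the other calls; inactive = mean under the limit and some replicate under it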;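 note: myotubes were challenged with 10 µM simvastatin during compound exposure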
MITF TRPM1 HTS: MITF TRPM1 promoter activation in melanoma cells | SK-MEL-5 TRPM1-promoter luciferase, 24 h; % of positive control, neutral wells = 0 | activation, % at 12.5 µM | 300,000 tested, 0.75% active | AID 588334;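 active = mean activation of at least 80% with every replicate also reaching 80%; inconclusive = mean reaches 80% but some replicate falls short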;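 note: 0% = neutral control wells and 100% = parthenolide positive control wells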
esBAF inh: inhibitors of esBAF chromatin remodeling in mouse ES cells. reporter increase, % at 12.5 µM. 350,000 tested, 2% active. Bmi1-luciferase knock-in reporter, 24 h; 100% = twice the neutral-well signal. AID 602393; in the data active = activation above about 40%; inconclusive = no clear call, values can overlap the other calls;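 note: 0% = median of the plate's neutral control wells and 100% = double that signal; a rise in the Bmi1 reporter signal indicates esBAF inhibition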
An asterisk follows results filed as active; ? = inconclusive; . = no result given.

SMILES | Wnt act | Statin myotox sup | MITF TRPM1 HTS | esBAF inh
Clc1ccc(-c2cnc3cccnn23)cc1 | 0 | 0 | . | 50*
COC(=O)c1sc(NC(=O)Cc2cccs2)nc1C | . | -9 | 38 | 42*
Cc1cccc(CN(C)C[C@H]2OCc3cn(nn3)CCCC(=O)N([C@H](C)CO)C[C@@H]2C)c1 | . | -1 | . | 2
Cc1[nH]c2ccccc2c(=O)c1SC(F)(F)C(F)C(F)(F)F (stereo unspecified) | . | 104* | -11 | 2
CC(=O)NS(=O)(=O)c1ccc(N=NN2CCCCC2)cc1 | -1 | . | 0 | .
O=C(COC(=O)/C=C/c1ccc(C(F)(F)F)cc1)NCCC1=CCCCC1 | -1 | -2 | 0 | 0
c1ccc(Oc2cccc(OCCn3cncn3)c2)cc1 | 3 | . | -3 | .
Cc1ccccc1-c1cnc2c(c1)C(=O)N([C@@H](C)CO)C[C@H](C)[C@@H](CN(C)C(=O)c1ccccc1)O2 | . | 12 | . | -3
COc1ccc(NC(=O)c2ccc(N3CCOCC3)nc2)cc1 | 2 | -21 | 8 | 2
O=C(c1cccs1)N1CCN=C1SCc1ccc(F)cc1 | 37* | . | 9 | .
N#C[C@@H]1[C@@H](c2ccc(C#Cc3ccccc3F)cc2)[C@H](CO)N1C(=O)C1CCCCC1 | . | 47 | . | 15
CN1CCN(c2ccc(NC(=S)NC(=O)c3cccc4c(Br)cccc34)cc2)CC1 | -2 | 126* | 7 | -1
C[C@H](CO)N1C[C@H](C)[C@@H](CN(C)C(=O)c2ccccn2)Oc2cc(C#Cc3ccc(F)cc3)ccc2S1(=O)=O | . | 3 | . | 2
C[C@@H]1CCCCO[C@@H](CN(C)CC2CC2)[C@H](C)CN([C@@H](C)CO)C(=O)c2cc(NC(=O)Nc3ccc(F)cc3)ccc2O1 | . | 19 | . | -3
CCCCNC(=O)CCC(=O)Nc1ccc2nc(N3CCOCC3)cc(C)c2c1 | 14 | -17 | . | 43*
CO[C@H]1CN(C)C(=O)c2ccc(NC(=O)NC(C)C)cc2OC[C@@H](C)N(Cc2cncnc2)C[C@H]1C | . | 9 | . | -1
O=C(NCCc1ccccc1)c1ccc(Br)o1 | 25 | 28 | ? | 49*
C[C@H](NC(=O)C[C@H]1CC[C@H](NC(=O)C2CC2)[C@@H](CO)O1)c1ccccc1 | . | 5 | . | -2
COCC#Cc1cnc2c(c1)C(=O)N([C@@H](C)CO)C[C@@H](C)[C@@H](CN(C)C(=O)Cc1ccncc1)O2 | . | -6 | . | -4
Cc1ccc(-c2nc3cnccn3c2Nc2ccccc2)o1 | 6 | 16 | . | 44*
Cc1nnc(SCc2c(Cl)cccc2Cl)s1 | 0 | . | 48 | 55*
Cc1ccc(C(=O)NCCc2c[nH]c3ccccc23)s1 | 30 | -11 | . | 56*
Nc1nc(SCc2ccccc2)[nH]c(=O)c1-c1ccccc1 | 16 | 2 | 68 | 45*
C[C@H](CO)N1C[C@H](C)[C@H](CN(C)Cc2ccc(C(F)(F)F)cc2)Oc2ccc(NC(=O)Nc3ccc(C(F)(F)F)cc3)cc2CC1=O | . | 21 | . | 3
C=CCOc1ccc(/C=N/Nc2ccccn2)cc1OC | -1 | -8 | ? | 64*
SMILES | Wnt act | Statin myotox sup | MITF TRPM1 HTS | esBAF inh
Oc1ccc(Nc2nc(-c3cccnc3)cs2)cc1 | . | 13 | . | 39
Cn1cnnc1SCC(=O)N1CCC(Cc2ccccc2)CC1 | . | 99* | 10 | 1
CCCCNC(=S)Nc1ccc(-c2nc3ccc(C)cc3s2)cc1 | 13 | -26 | 33 | 21
CCOc1ccc(-c2c(C#N)c(N)nc3c2c(=O)n(C)c(=O)n3C)cc1OC | . | 84* | -10 | 3
Cn1cccc1/C=C1\CCC/C(=C\c2cccn2C)C1=O | 71* | -6 | . | 81*
O=C(NCCc1ccc(F)cc1)c1cccc(NC(=O)c2ccccc2)c1 | 5 | -20 | 18 | 65*
CCCN1C[C@@H](C)[C@@H](OC)CN(C)C(=O)c2ccc(NC(=O)Nc3cccc(F)c3)cc2OC[C@H]1C | . | -56 | . | -1
Cc1cc(C(=O)OCC(=O)Nc2c(F)cccc2F)c(C)n1-c1ccccc1 | 14 | 1 | 28 | 48*
Cc1cc(=O)oc2c(CN3CCCCC3)c(O)c(Cl)cc12 | . | 97* | -1 | 5
Cc1ccccc1NCc1nc2ccccc2n1C | 14 | -6 | . | ?
O=C(NN1C(=O)c2ccccc2C1=O)C1CC2CCC1C2 (stereo unspecified) | 1 | 5 | 2 | -8
Cc1noc2ncnc(Sc3ccc(Cl)cc3)c12 | . | 134* | -4 | -7
Cc1ccc(-n2c(=O)cc(N3CCN(C(=O)c4ccco4)CC3)[nH]c2=O)cc1 | -3 | 102* | 9 | 1
COc1cc(/C=N/O)ccc1Oc1ccc([N+](=O)[O-])cc1[N+](=O)[O-] | 36* | 9 | -1 | 6
COc1ccc(-c2csc(Nc3cccnc3)n2)cc1 | . | . | 42 | .
O=C(CSc1nnc([C@@H]2CCCN2)o1)c1ccc(Cl)cc1 | 37* | -6 | 25 | 14
CCS(=O)(=O)Nc1ccc2c(c1)C(=O)N(C)C[C@H](OC)[C@@H](C)CN(C(=O)C1CCC1)[C@H](C)CO2 | . | -2 | . | 5
CNC(=O)c1ccc(-c2nc(-c3ccccc3)cs2)cc1 | 10 | -4 | 74 | 52*
CN(c1ccccc1)c1ccc(/C=N/N2CCOCC2)cc1 | . | -6 | 144* | 31
COc1ccccc1C(=O)NC(=S)Nc1cccnc1Cl | -6 | -10 | 38 | -72
O=C(Nc1ccc(F)c(Cl)c1)c1cc(C2CCCN(S(=O)(=O)c3ccccc3)C2)on1 (stereo unspecified) | -2 | 3 | . | 10
CC(C)c1cn(CC[C@@H]2CC[C@@H](NS(=O)(=O)Cc3ccccc3)[C@H](CO)O2)nn1 | . | 8 | . | -4
CCCCn1nc2cc(C(=O)NCCc3cccs3)ccc2c1OCC | 3 | -35 | 34 | 41*
C=CCn1c(SCC(=O)NCCCC)nc2scc(-c3ccco3)c2c1=O | -2 | . | -4 | 5
COc1ccc(-c2nn(-c3ccccc3)cc2N)cc1 | 59* | . | 50 | .
SMILES | Wnt act | Statin myotox sup | MITF TRPM1 HTS | esBAF inh
CC1=CCC(C(=O)O)C(C(=O)Nc2ccc(-c3nc4ccc(C)cc4s3)cc2)C1 (stereo unspecified) | 58* | -1 | 14 | -20
O=C(NCC[C@H]1CC[C@@H](NS(=O)(=O)c2ccccc2)[C@H](CO)O1)c1cc(Cl)cc(Cl)c1 | . | 23 | . | 1
C=CCOc1c(CNc2ccc(C(=O)O)cc2)cccc1OCC | . | -11 | 65 | 44*
Cc1cc(CN(C)C(=O)c2ccc3nc(Cc4ccccc4F)oc3c2)on1 | 18 | . | 98* | .
NS(=O)(=O)c1ccc(NC(=O)COC(=O)c2ccc3c(c2)OCCO3)cc1 | -1 | 2 | -15 | -7
COc1ccccc1C(=O)Nc1ccc2c3c(cccc13)CC2 | . | -2 | 62 | 62*
COc1ccc(-c2cn(CC3CCCCC3)nn2)cc1 | 18 | 3 | 88* | 67*
O=C(Nc1cc(-c2ccccc2)[nH]n1)c1ccc(Cl)cc1 | 40* | -48 | . | 59*
O=C(O)Cn1c(O)c(C2=c3ccccc3=NC2=O)sc1=O | 5 | 1 | -25 | 4
Cc1cc(O)ccc1Nc1nc(-c2cccnc2)cs1 | 17 | -7 | . | 33
CCCCCn1cnc2sc(-c3ccccc3)cc2c1=O | 22 | -50 | 107* | 82*

High-throughput results from PubChem.
